# In PubChem BioAssay (Tox21):
# Inconclusive results are not listed. Entries that show only a call come without a potency. The source made the active and inactive calls. The call rests on the fitted dose curve; in most records, active means well fitted cell-killing curve with a large enough effect in the repeat runs; inconclusive means weak or mixed curves, or effect the other way; inactive means no such curve, though single readings can be large or run the other way.
# Test: qHTS assay to identify small molecule antagonists of the glucocorticoid receptor (GR) signaling pathway - cell viability counter screen (AID 720693); further: nearly all actives have a fitted effect of over 55% in size
# Details: GR-bla HeLa viability, CellTiter-Glo luminescence, 18 h, with 5 nM dexamethasone present; series mostly up to 58.5 µM
# Description: National Center for Advancing Translational Sciences [NCATS]
# NIH Chemical Genomics Center [NCGC]
# U.S. Environmental Protection Agency [EPA]
# National Institutes of Environmental Health Sciences [NIEHS]
# National Toxicology Program [NTP]
# U.S. Food and Drug Administration [FDA]
# The Glucocorticoid receptor (GR) is one of the members of the nuclear receptor family of ligand-dependent transcription factors. GR plays a critical role in carbohydrate, protein and lipid metabolisms and programmed cell death. CellSensor GR-bla HeLa cell line (Invitrogen) contains a beta-lactamase reporter gene under the control of the glucocorticoid response element stably integrated into HeLa cells, a cervical cancer cell line that expresses glucocorticoid receptor. The activation of the reporter gene under culture conditions can be detected by fluorescence intensity. This cell line has been used to screen the Tox21 10K compound library and to identify the compounds that inhibit the GR signaling. The cytotoxicity of the Tox21 compound library against the GR-bla HeLa cell line was tested in parallel by measuring the cell viability using CellTiter-Glo assay in the same wells.
# Tox21 Assay Protocol Summary:
# The GR-bla HeLa cells were dispensed at 1500 cells/5 ul/well in 1536-well black wall/clear bottom plates using a Multidrop Combi (ThermoFisher Scientific, Waltham, MA) dispenser. After the assay plates were incubated at a 37 C/5% CO2 incubator for 4 hours, 23 nL of compounds dissolved in DMSO, positive controls or DMSO only was transferred to the assay plate by a pintool station (Kalypsys, San Diego, CA), followed by addition of 1 uL of dexamethasone (5 nM, final concentration in the well). The plates were incubated at 37 C for 18 hours. After 1 uL of LiveBLAzerTM B/G FRET substrate was added using a Flying Reagent Dispenser (Aurora Discovery, San Diego, CA), the plates were incubated at room temperature (RT) for 2 hours, and fluorescence intensity was measured by an Envision plate reader (PerkinElmer, Shelton, CT). After measurement of bla assay, 3 ul CellTiter-Glo (Promega, Madison, WI) was added to measure the cytotoxicity and the plates were then incubated at RT for 30 min. The luminescence was measured using a ViewLux (Perkin Elmer) plate reader.
Compound,Potency,"viability change, negative = cytotoxic"
CC(C)COC(=O)CC(C(=O)OCC(C)C)S(=O)(=O)O (stereo not given),inactive,
O=C(c1ccc2c(c1)C(=O)OC2=O)c1ccc2c(c1)C(=O)OC2=O,inactive,
CC(=O)Nc1ncc([N+](=O)[O-])s1,inactive,
CCCCCCCCCCCCCC(=O)OC,inactive,
BrC/C=C/CBr,inactive,
CCC1COC(=O)O1 (stereo not given),inactive,
CC(=O)c1ccc2c(c1)CCCC2,inactive,
COc1cccc2sc(N)nc12,inactive,
CC(C)c1ccccc1O,inactive,
Cc1cccc(Nc2ccncc2S(=O)(=O)NC(=O)NC(C)C)c1,inactive,
COCCOCCOCCOC,inactive,
CC(C)CCCC(C)CC=O (stereo not given),inactive,
C=CCOc1c(Br)cc(C(C)(C)c2cc(Br)c(OCC=C)c(Br)c2)cc1Br,inactive,
O=c1cc(O)c(Cl)c[nH]1,inactive,
SCCSCCS,inactive,
CCS(=O)(=O)CCn1c([N+](=O)[O-])cnc1C,inactive,
NC(Cc1c[nH]c2ccccc12)C(=O)O (stereo not given),inactive,
Cn1c(=O)c2c(ncn2CC2OCCO2)n(C)c1=O,inactive,
O=c1[nH]c(=O)c2[nH]c(=O)[nH]c2[nH]1,inactive,
C=CCCCCCCCCCCC,,4.18% [at 7.04 µM] (inactive)

Compound,Potency,"viability change, negative = cytotoxic"
CCC(CO)CO,inactive,
CCCCCC(=O)OCC,inactive,
OC(CCN1CCCCC1)(c1ccccc1)c1ccccc1,inactive,
Cc1ccc2c(c1)c1c3n2CCNC3CCC1 (stereo not given),inactive,
CCCCCCCC/C=C\CCCCCCCC(=O)OC[C@@H](O)[C@H]1OC[C@H](O)[C@H]1O,inactive,
CCOC(=O)CC(CC(=O)OCC)(OC(C)=O)C(=O)OCC,inactive,
CNCc1ccccc1,inactive,
O=c1[nH]c(=O)c2ccccc2o1,inactive,
COC(OC)C(C)c1ccccc1 (stereo not given),inactive,
CC(C)COC(=O)CCCCC(=O)OCC(C)C,inactive,
CCCCCCCCCCCCCCCC(=O)NCCO,inactive,
COc1ccc(NS(=O)(=O)c2ccc(N)cc2)nn1,inactive,
CCC(C)N (stereo not given),inactive,
CC(C)CCCCCCOC(=O)C1CCCCC1C(=O)OCCCCCCC(C)C (stereo not given),inactive,
C[N+](C)(C)CC(O)CCl (stereo not given),inactive,
CC(CC(=O)O)CC(C)(C)C (stereo not given),inactive,
Cc1cc(C)cc([N+](=O)[O-])c1,inactive,
C=C(C)C(=O)OC,inactive,
CO[Si](CCCCl)(OC)OC,inactive,
O=C(O)Cc1cccc(-c2cc(CCCCCCc3ccc(O[C@H]4O[C@H](CO)[C@@H](O)[C@H](O)[C@@H]4O)c(-c4cccc(CC(=O)O)c4)c3)ccc2O[C@H]2O[C@H](CO)[C@@H](O)[C@H](O)[C@@H]2O)c1,inactive,
